# Laboratory results: paper PMC10812921, “Transcriptional Coactivator BOB1 (OBF1, OCA-B) Modulates the Specificity of DNA Recognition by the POU-Domain Factors OCT1 and OCT2 in a Monomeric Configuration”
# Assays:
# [1] = biological target: POU1 (OCT1 POU domain) (human, UniProt P14859 260-458); experiment: EMSA-SELEX-seq; no BOB1; 20 mM Tris-HCl pH 7.6, 140 mM NaCl, 10% glycerol, 0.5 mM EDTA, 0.05% Triton X-100, 0.1 mg/mL BSA, 0.1 mg/mL poly(dI-dC), 5 mM DTT, room temperature, 20 min; high values mean tight binding; conditions: protein: recombinant; dsDNA, one strand shown
# Chain of POU1 (OCT1 POU domain) (P14859 260-458): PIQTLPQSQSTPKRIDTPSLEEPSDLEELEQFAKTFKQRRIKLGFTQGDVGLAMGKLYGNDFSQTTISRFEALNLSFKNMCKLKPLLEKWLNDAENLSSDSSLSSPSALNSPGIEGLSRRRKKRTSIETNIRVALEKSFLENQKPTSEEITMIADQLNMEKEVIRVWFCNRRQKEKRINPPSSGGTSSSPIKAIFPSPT
# Summary of the method: (§1)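 A double-stranded random 35-nt library (300 ng, PCR-amplified) was incubated with 30 ng tagged POU-domain protein, with or without 28 ng coactivator protein, in 20 μL Tris–HCl pH 7.6 binding buffer for 20 min at RT. The proteins had been expressed in E. coli BL21, purified under denaturing conditions and renatured. Complex bands from native 6% PAGE were eluted and PCR-amplified over four rounds, then sequenced on Illumina. For binding preference, the percentage of sequenced 8-mers matching a motif pattern was calculated.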
# [2] = biological target: T1, POU2 (OCT2 POU domain) (human, UniProt P09086 175-386); experiment: as above; conditions: protein: recombinant; dsDNA, one strand shown
# T1 sequence: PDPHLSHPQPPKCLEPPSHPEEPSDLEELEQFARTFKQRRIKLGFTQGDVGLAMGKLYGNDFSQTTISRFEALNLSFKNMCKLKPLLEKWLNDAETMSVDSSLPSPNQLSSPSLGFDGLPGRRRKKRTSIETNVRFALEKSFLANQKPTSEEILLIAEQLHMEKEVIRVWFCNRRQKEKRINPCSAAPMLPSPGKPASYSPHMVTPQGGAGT
# Summary of the method: as §1
# [3] = biological target: POU1 (OCT1 POU domain);BOB1 (OBF1, OCA-B) (human;human, UniProt P14859;Q16633 260-458;1-256, |); experiment: EMSA-SELEX-seq; with BOB1 (ternary complex band); 20 mM Tris-HCl pH 7.6, 140 mM NaCl, 10% glycerol, 0.5 mM EDTA, 0.05% Triton X-100, 0.1 mg/mL BSA, 0.1 mg/mL poly(dI-dC), 5 mM DTT, room temperature, 20 min; high values mean tight binding; conditions: protein: recombinant;recombinant; copies: 1;1; dsDNA, one strand shown
# Summary of the method: as §1
# [4] = biological target: T2, POU2 (OCT2 POU domain);BOB1 (OBF1, OCA-B) (human;human, UniProt P09086;Q16633 175-386;1-256, |); experiment: as above; conditions: protein: recombinant;recombinant; copies: 1;1; dsDNA, one strand shown
# T2 sequence 1: T1 sequence
# T2 sequence 2: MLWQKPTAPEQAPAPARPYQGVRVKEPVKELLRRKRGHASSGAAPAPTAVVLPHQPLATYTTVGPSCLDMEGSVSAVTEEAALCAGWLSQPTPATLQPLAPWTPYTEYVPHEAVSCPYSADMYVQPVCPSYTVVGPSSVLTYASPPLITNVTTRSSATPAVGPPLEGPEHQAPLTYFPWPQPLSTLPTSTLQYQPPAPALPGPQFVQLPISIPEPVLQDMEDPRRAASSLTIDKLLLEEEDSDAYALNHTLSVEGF
# Summary of the method: as §1
Sequence,binding signal [1],binding signal [2],binding signal [3],binding signal [4]
ACGGGAAC,0.0225 % of ANNNNAAN 8-mers,0.027 % of ANNNNAAN 8-mers,0.0215 % of ANNNNAAN 8-mers,0.0231 % of ANNNNAAN 8-mers
AGTCAAAC,0.0763 % of ANNNNAAN 8-mers,0.042 % of ANNNNAAN 8-mers,0.122 % of ANNNNAAN 8-mers,0.0545 % of ANNNNAAN 8-mers
ACCCTAAA,0.0137 % of ANNNNAAN 8-mers,0.0173 % of ANNNNAAN 8-mers,0.0137 % of ANNNNAAN 8-mers,0.0107 % of ANNNNAAN 8-mers
ATCCCAAT,0.0317 % of ANNNNAAN 8-mers,0.038 % of ANNNNAAN 8-mers,0.025 % of ANNNNAAN 8-mers,0.033 % of ANNNNAAN 8-mers
ATGTAAAA,0.714 % of ANNNNAAN 8-mers,0.496 % of ANNNNAAN 8-mers,0.631 % of ANNNNAAN 8-mers,0.618 % of ANNNNAAN 8-mers
ACATCAAC,0.0172 % of ANNNNAAN 8-mers,0.0253 % of ANNNNAAN 8-mers,0.0211 % of ANNNNAAN 8-mers,0.0281 % of ANNNNAAN 8-mers
ATCTCAAG,0.0313 % of ANNNNAAN 8-mers,0.0368 % of ANNNNAAN 8-mers,0.039 % of ANNNNAAN 8-mers,0.0413 % of ANNNNAAN 8-mers
AGTTGAAC,0.0259 % of ANNNNAAN 8-mers,0.0253 % of ANNNNAAN 8-mers,0.0258 % of ANNNNAAN 8-mers,0.0338 % of ANNNNAAN 8-mers
ATCTTAAG,0.0461 % of ANNNNAAN 8-mers,0.0541 % of ANNNNAAN 8-mers,0.0503 % of ANNNNAAN 8-mers,0.0438 % of ANNNNAAN 8-mers
ATTGCAAA,0.202 % of ANNNNAAN 8-mers,0.167 % of ANNNNAAN 8-mers,0.322 % of ANNNNAAN 8-mers,0.324 % of ANNNNAAN 8-mers
AAAAGAAC,0.0351 % of ANNNNAAN 8-mers,0.0443 % of ANNNNAAN 8-mers,0.0468 % of ANNNNAAN 8-mers,0.0338 % of ANNNNAAN 8-mers
AGCTCAAA,0.0252 % of ANNNNAAN 8-mers,0.0213 % of ANNNNAAN 8-mers,0.0242 % of ANNNNAAN 8-mers,0.0264 % of ANNNNAAN 8-mers
ACGCAAAT,0.564 % of ANNNNAAN 8-mers,0.409 % of ANNNNAAN 8-mers,1.27 % of ANNNNAAN 8-mers,1.38 % of ANNNNAAN 8-mers
ACTGAAAA,0.0313 % of ANNNNAAN 8-mers,0.0363 % of ANNNNAAN 8-mers,0.0328 % of ANNNNAAN 8-mers,0.0363 % of ANNNNAAN 8-mers
AAGAGAAA,0.0511 % of ANNNNAAN 8-mers,0.0621 % of ANNNNAAN 8-mers,0.0531 % of ANNNNAAN 8-mers,0.038 % of ANNNNAAN 8-mers
AAGCGAAC,0.0221 % of ANNNNAAN 8-mers,0.0178 % of ANNNNAAN 8-mers,0.0176 % of ANNNNAAN 8-mers,0.0231 % of ANNNNAAN 8-mers
AATTAAAC,0.14 % of ANNNNAAN 8-mers,0.194 % of ANNNNAAN 8-mers,0.0905 % of ANNNNAAN 8-mers,0.0966 % of ANNNNAAN 8-mers
ACGAGAAT,0.0492 % of ANNNNAAN 8-mers,0.0547 % of ANNNNAAN 8-mers,0.0347 % of ANNNNAAN 8-mers,0.0553 % of ANNNNAAN 8-mers
ATCATAAG,0.0496 % of ANNNNAAN 8-mers,0.0581 % of ANNNNAAN 8-mers,0.0379 % of ANNNNAAN 8-mers,0.0421 % of ANNNNAAN 8-mers
ATATGAAA,0.159 % of ANNNNAAN 8-mers,0.164 % of ANNNNAAN 8-mers,0.226 % of ANNNNAAN 8-mers,0.239 % of ANNNNAAN 8-mers
AACCAAAG,0.0336 % of ANNNNAAN 8-mers,0.038 % of ANNNNAAN 8-mers,0.0539 % of ANNNNAAN 8-mers,0.0231 % of ANNNNAAN 8-mers
ATCGTAAT,0.085 % of ANNNNAAN 8-mers,0.108 % of ANNNNAAN 8-mers,0.0679 % of ANNNNAAN 8-mers,0.0768 % of ANNNNAAN 8-mers
AAAGGAAG,0.0561 % of ANNNNAAN 8-mers,0.061 % of ANNNNAAN 8-mers,0.0675 % of ANNNNAAN 8-mers,0.0702 % of ANNNNAAN 8-mers
ACACTAAA,0.0256 % of ANNNNAAN 8-mers,0.0293 % of ANNNNAAN 8-mers,0.0273 % of ANNNNAAN 8-mers,0.0173 % of ANNNNAAN 8-mers
AACGAAAG,0.0313 % of ANNNNAAN 8-mers,0.0328 % of ANNNNAAN 8-mers,0.0328 % of ANNNNAAN 8-mers,0.0264 % of ANNNNAAN 8-mers
AATTCAAA,0.373 % of ANNNNAAN 8-mers,0.292 % of ANNNNAAN 8-mers,0.438 % of ANNNNAAN 8-mers,0.4 % of ANNNNAAN 8-mers
AGTCCAAA,0.0256 % of ANNNNAAN 8-mers,0.0299 % of ANNNNAAN 8-mers,0.0332 % of ANNNNAAN 8-mers,0.0281 % of ANNNNAAN 8-mers
AGCGGAAA,0.0378 % of ANNNNAAN 8-mers,0.0472 % of ANNNNAAN 8-mers,0.0324 % of ANNNNAAN 8-mers,0.033 % of ANNNNAAN 8-mers
AGTGTAAA,0.0576 % of ANNNNAAN 8-mers,0.0667 % of ANNNNAAN 8-mers,0.0687 % of ANNNNAAN 8-mers,0.052 % of ANNNNAAN 8-mers
ACCATAAA,0.0625 % of ANNNNAAN 8-mers,0.0662 % of ANNNNAAN 8-mers,0.0304 % of ANNNNAAN 8-mers,0.0264 % of ANNNNAAN 8-mers
